Screening results: PubChem BioAssay, National Center for Advancing Translational Sciences (NCATS)
An excerpt weighted towards active compounds, which were near 1.4% of everything screened.
AmpC detergent: qHTS Inhibitors of AmpC Beta-Lactamase (assay with detergent); AmpC hydrolysis of nitrocefin, absorbance 480 nm, 0.01% Triton; 370,000 tested, 0.041% active; AID 485294, 2010; Potency, µM (highest dose often 114 µM), for the others: at the highest dose activity change, negative = inhibition, hits mostly inhibitors; P00811;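 also: 0% = no-compound wells and -100% = no-enzyme wells; nearly all actives have a fitted effect of over 25% in size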
Target sequence (P00811 whole entry, looked up): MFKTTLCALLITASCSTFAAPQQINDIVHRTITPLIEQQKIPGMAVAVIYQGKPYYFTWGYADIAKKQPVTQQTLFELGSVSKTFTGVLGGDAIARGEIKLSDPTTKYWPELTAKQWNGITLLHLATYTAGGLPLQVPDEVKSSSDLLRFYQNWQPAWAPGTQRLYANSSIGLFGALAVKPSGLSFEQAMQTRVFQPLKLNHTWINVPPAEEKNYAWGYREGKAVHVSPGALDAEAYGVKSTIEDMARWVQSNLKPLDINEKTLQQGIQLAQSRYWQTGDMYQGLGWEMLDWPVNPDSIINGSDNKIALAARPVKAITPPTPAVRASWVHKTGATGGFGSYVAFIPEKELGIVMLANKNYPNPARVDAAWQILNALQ
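AmpC (5.3 nM in the dispensed reagent) in 20 mM phosphate pH 7.0 with 0.01% (detergent screen) or 0.0001% Triton X-100 was preincubated with compounds for 15 min at room temperature. Nitrocefin was then added from an 800 uM solution, and hydrolysis was followed at 480 nm.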
AmpC no deterg: qHTS Inhibitors of AmpC Beta-Lactamase (assay without detergent); P00811; AmpC nitrocefin hydrolysis, absorbance 480 nm, 0.0001% Triton; Potency, µM (series often up to 57.1 µM), inactives show at the highest dose activity change, negative = inhibition, actives largely listed as inhibitors; 330,000 tested, 0.52% active; AID 485341, 2010;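 also: plate controls were no compound for no effect and no enzyme for full effect; nearly all actives have a fitted effect of over 20% in size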
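20 mM phosphate pH 7.0 + 0.01% (detergent screen) or 0.0001% Triton X-100; 5.3 nM AmpC reagent; cpd preinc 15 min RT; nitrocefin (800 uM stock) to start; A480 q20 s × 4 min; Activity was normalised to no-enzyme and no-compound control wells.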
FBPA Giardia inh: qHTS Assay for Inhibitors of Fructose-1,6-bisphosphate Aldolase from Giardia Lamblia; purified Giardia FBPA; Potency, µM (highest dose often 59.6 µM), inactives show at the top dose activity, negative = inhibition, most hits filed as inhibitors; 290,000 tested, 0.71% active; AID 2451, 2010; also: nearly all actives have a fitted effect of over 55% in size
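Giardia FBPA (40 nM reagent) was preincubated 10 min at RT with compound (up to 57.5 uM final), then substrate plus GAPDH/TPI/NAD/arsenate coupling system with diaphorase/resazurin was added; resorufin fluorescence (525/598 nm) was read after 20 min.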
LmPK inh: qHTS Assay for Inhibitors of Leishmania Mexicana Pyruvate Kinase (LmPK) | Q27686 | purified LmPK, Kinase-Glo ATP luminescence, 1 h | Potency, µM (series often up to 57.5 µM), for inactives: top-dose activity change, negative = inhibition, hits mostly inhibitors | 290,000 tested, 0.37% active | AID 1721, 2009
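Pyruvate kinase activity monitored as ATP production (luciferase luminescence). Conditions: 0.1 nM enzyme, 0.5 mM PEP, 0.1 mM ADP, 1 h, RT; normalized against uninhibited and no-enzyme wells.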
TbPYK inhibitor: qHTS of Trypanosoma Brucei Inhibitors; pyruvate kinase (Trypanosoma brucei), Q57TT1; TbPYK enzyme, Kinase-Glo Plus ATP luminescence, 45 min; Potency, µM (titrated, usually from 76.8 µM), inactives show top-dose activity, negative = inhibition, actives largely listed as inhibitors; 410,000 tested, 0.12% active; AID 624173, 2012; also: nearly all actives have a fitted effect of over 50% in size
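Assay buffer: 50 mM TEA pH 7.2, 100 mM KCl, 10 mM MgCl2, 0.05% BSA, 0.01% Tween-20. Pyruvate kinase from T. brucei plus substrate met compound, then ADP (130 uM final). Luminescence was read post 45 min RT.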
RE007 growth inh: qHTS Assay for Inhibitors of the HIV-1 protein Vpr. S. pombe RE007 Vpr strain, BacTiter-Glo ATP luminescence, 24 h. Potency, µM (series often up to 92.2 µM), inactives show at the top dose activity change, negative = less growth, hits mostly inhibitors. 360,000 tested, 0.21% active; active = well fitted falling curve with a large enough effect; inconclusive = small, poorly fitted or top-dose-only effect; inactive = no such curve, though single readings can be large or run the other way; also: nearly all actives have a fitted effect of over 50% in size
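Fission yeast strain RE007, carrying one chromosomally integrated HIV-1 vpr copy, was seeded at OD 0.01 in PMG+AL medium with 23 nL pinned compound. After 24 h at 30 °C and 99% humidity, viability was read by BacTiter-Glo luminescence.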
* = called active by the depositor; ? = inconclusive; . = not tested or not shown. Unless noted, calls follow the shape of the dose curve; as a rule, active = well fitted curve in the direction sought with a large enough effect; inconclusive = small, poorly fitted or top-dose-only effect, or another doubt; inactive = no such curve, though single readings can be large; an effect the other way counts as inactive or inconclusive. Unless noted, % is scaled to controls: 0 for no effect and ±100 for the full control effect; potency is read from the fitted curve at half-maximal effect.

SMILES	AmpC detergent	AmpC no deterg	FBPA Giardia inh	LmPK inh	TbPYK inhibitor	RE007 growth inh
Cc1cccc(-n2c(CCn3nc(C)c([N+](=O)[O-])c3C)n[nH]c2=S)c1	0.5%	-24.0%	-9.1%	?	8.91µM*	-7.3%
C=CC(=O)Oc1ccc(N2Cc3ccccc3C2=O)cc1	.	.	.	.	-27.6%	7.94µM*
CCOc1ccc(CCNC(=O)CSCc2nc(-c3cccc(C)c3)oc2C)cc1OCC	-1.0%	.	.	.	0.1%	.
Cc1ccc(NC(=O)N2CCc3ccccc32)cc1	-4.0%	-29.1%	-19.1%	25.1µM*	-26.1%	?
Cc1cccc(C(=O)Oc2ccc(/C=N/NC(=O)c3ccccc3O)cc2)c1	4.5%	-29.2%	-10.8%	2.1%	-1.9%	2.9%
Cc1ccc(S(=O)(=O)C2(C(=O)Nc3cccc(F)c3)CC2)cc1	?	2.82µM*	1.1%	-0.9%	0.1%	4.8%
CC(OC(=O)c1ccc(NS(=O)(=O)c2ccc3[nH]c(=O)[nH]c3c2)cc1)C(=O)Nc1ccc(Cl)cc1 (stereo not drawn)	-12.9%	-41.9%	2.4%	4.2%	-2.1%	-8.1%
CCC(=O)CC	.	.	14.1µM*	.	.	.
NS(=O)(=O)c1ccc(CCNC(=O)c2ccc[nH]c2=S)cc1	-9.6%	-19.2%	5.3%	-6.6%	0.5%	8.91µM*
O=C(O)c1ccccc1SC1CC(=O)N(c2ccccc2)C1=O (stereo not drawn)	-11.0%	-17.9%	6.3%	-3.2%	1.4%	10µM*
COc1cc(C(=O)ON=C2C=C(C)C(=O)C(C)=C2)cc(OC)c1OC	?	-18.5%	?	1.1%	-5.3%	-2.3%
COc1ccc2cc3cc(C(=O)NCc4ccco4)oc3nc2c1	-1.1%	-12.5%	-8.4%	7.9%	-0.6%	-16.8%
Cc1cc(C=C2C(=O)c3ccccc3C2=O)c(C)n1C	3.0%	-22.5%	-15.5%	-15.4%	-6.8%	10.7%
Cc1cccc(-n2c(Cc3ccccc3)n[nH]c2=S)c1	-5.3%	18.5%	3.1%	7.08µM*	?	21.4%
CC(=O)OCC(=O)[C@@]1(O)[C@H](C)C[C@H]2C3C[C@H](F)C4=CC(=O)C=CC4(C)C3[C@@H](O)CC21C (stereo partly drawn)	.	.	.	.	-4.7%	.
C/C(=N/NC(=O)c1ccccn1)c1ccc(O)cc1	-1.2%	-7.8%	?	-18.1%	1.0%	6.7%
COc1ccc(CCNC(=O)c2nc(SCc3ccccc3F)ncc2Cl)cc1OC	4.8%	.	.	.	-2.9%	.
Cc1ccc(Cc2cnc(N3C(=N)SC(c4ccccc4)C3=O)s2)cc1 (stereo not drawn)	-6.4%	?	13.9%	2.8%	-5.1%	.
Cc1cc(C)c(S(=O)(=O)/N=C2\C=CC(=O)C(Cl)=C2)c(C)c1	?	5.01µM*	?	10.5%	-29.5%	1.9%
CS(=O)(=O)c1ccc2nc(NC(=O)Nc3ccc(Cl)c(Cl)c3)sc2c1	1.1%	-12.6%	-3.7%	4.3%	1.9%	-0.2%
COc1cc(C(=O)O/N=C2\C=CC(=O)C(C)=C2)cc(OC)c1OC	1.3%	-12.5%	19.9µM*	-5.2%	-7.8%	?
CCOc1ccccc1Nc1nnc(SCC(=O)Nc2nc(-c3ccc(OC)cc3)cs2)s1	2.7%	-27.4%	-0.5%	-1.4%	?	-5.7%
Cc1cccc(NC(=O)C2CCCN2S(=O)(=O)c2ccc3nc(-c4ccccc4)[nH]c3c2)c1 (stereo not drawn)	-0.1%	.	.	.	7.4%	.
CC1=CC(=O)c2c(O)ccc(O)c2C1=O	?	14.1µM*	?	-20.4%	.	.
N/C(=N\OC(=O)c1ccc(Cl)cc1)c1[nH]ncc1Br	3.3%	-44.2%	0.1%	10µM*	?	?
